About 11,000 (3.1%) of roughly 360,000 compounds were called active. Inconclusive results (about 2%) are left out. Rule as the data show it: active = fluorescence intensity above about 16000; inconclusive = no clear call, values can overlap the other calls; inactive = below that. The entries come from a sample that favours actives as a whole.

This experiment is described as follows: counter-screen for toxin protease inhibitors: compound fluorescence, primary screen, artefact control for toxin protease inhibitor project, biochemical, multiplex microsphere, HTS (AID 624483). Conditions: compound autofluorescence counterscreen, microsphere flow cytometry; hits give high values. For orientation: A counterscreen serves to expose hits that act by an unwanted route or on another target.
For `O=c1[nH]c(=O)n(CCc2ccc(F)cc2)c(O)c1/C=N/N1CCCCC1`, the fluorescence intensity was 3680 (inactive).

As to `CC12CN3CC(C)(CN(C1)C3c1cccs1)C2` (stereo not drawn), the fluorescence intensity was 8490 (inactive).

Turning to `COc1ccc(CN2CCN(Cc3ccc(OC)c(OC)c3OC)CC2)cc1`, the fluorescence intensity was 3740 (inactive).

`Cc1ccc(-n2c(C)cc(C(=O)CSc3nnc4ccccn34)c2C)cc1`: the fluorescence intensity is 2510 (inactive).

As for `CC1(C)C2CCC1(CS(=O)(=O)NCCc1c[nH]c3ccccc13)C(=O)C2` (stereo not drawn), the fluorescence intensity was 3440 (inactive).

`C[C@H](NC(=O)[C@@H]1CCCN1C(=O)[C@@H]1CCCN1C(=O)c1ccccc1)c1ccccc1`: the fluorescence intensity is 6120 (inactive).

For the compound `CC(=O)/C(=N\Nc1ccc(Cl)cc1Cl)Sc1cccc2cccnc12`, the fluorescence intensity is 7970 (inactive).

Turning to `CC(=O)Nc1ccc(SCC(=O)NC(=O)c2ccc(Cl)cc2)cc1`, the fluorescence intensity is 3220 (inactive).

In the case of `COc1ccc(OCCNS(=O)(=O)Cc2ccccc2)cc1`, the fluorescence intensity was 2820 (inactive).

For the compound `Cc1cc(NC(=O)c2cnn3cccnc23)n(-c2ccccc2)n1`, the fluorescence intensity was 19500 (active).

As for `O=C(CSc1nc2ccccc2o1)N1CCN(c2ccc(Cl)cc2)CC1`, the fluorescence intensity is 6400 (inactive).

For `N/C(=N\OC(=O)CCC1CCCCC1)c1ccccn1`, the fluorescence intensity is 16300 (active).

`CCOC(=O)C1(S(=O)(=O)c2ccccc2)CCN(Cc2ccccc2)CC1`: the fluorescence intensity is 25000 (active).

Turning to `Nc1ncnc2c1ncn2[C@@H]1O[C@H](C(=O)NCC(F)(F)F)[C@@H](O)[C@H]1O`, the fluorescence intensity is 5880 (inactive).

Take `O=C(NCc1ccccc1)C1C(=O)N(Cc2ccccc2)C(=O)C1C1(O)CCCC1` (stereo not drawn): the fluorescence intensity is 8420 (inactive).

Turning to `CN(C)C(CNC(=O)c1cccc(C#N)c1)c1ccco1` (stereo not drawn), the fluorescence intensity was 3360 (inactive).

Take `CCOC(=O)C1C(=O)C=C(c2ccc(OC)cc2)CC1c1ccco1` (stereo not drawn): the fluorescence intensity was 2300 (inactive).

Turning to `O=C(CN1CCOCC1)N/N=C/c1ccc(-c2ccc(Br)cc2)o1`, the fluorescence intensity is 6290 (inactive).

As to `COc1ccc(C(C)(O)c2nc(-c3cc(F)cc(F)c3)cs2)cc1` (stereo not drawn), the fluorescence intensity was 3820 (inactive).

On to `Oc1cc2c(cc1CN1CCN(c3ccccc3)CC1)OCO2`, for which the fluorescence intensity was 5830 (inactive).

As for `O=C(CCCn1c(SCC(=O)c2ccccc2)nc2ccccc2c1=O)NCC1CCCO1` (stereo not drawn), the fluorescence intensity was 23800 (active).

For the compound `CCOc1ccc(-c2nnn(CC(=O)N3CCN(c4ccc(OC)cc4)CC3)n2)cc1OCC`, the fluorescence intensity was 4250 (inactive).

`CCC1OC(C2CC2)CC2=C1C(=O)OC(C)(C)O2` (stereo not drawn): the fluorescence intensity is 5440 (inactive).

As for `O=S(=O)(NCCNS(=O)(=O)c1ccccc1)c1ccccc1`, the fluorescence intensity was 22900 (active).

In the case of `COc1cc(CCN=Cc2ccccc2O)c([N+](=O)[O-])cc1OC`, the fluorescence intensity is 6170 (inactive).

Take `COc1ccc(C(c2nnnn2C2CCCC2)N2CCN(C/C=C/c3ccccc3)CC2)cc1` (stereo not drawn): the fluorescence intensity was 5910 (inactive).

In the case of `Cc1cc(S(=O)(=O)NCc2ccccn2)c(Cl)cc1Cl`, the fluorescence intensity was 3790 (inactive).

Consider `Cc1cc2ncn(CCCCOc3ccccc3)c2cc1C`, for which the fluorescence intensity is 17400 (active).

As for `Cc1nn(Cc2ccccc2)c(C)c1NS(=O)(=O)c1ccccc1`, the fluorescence intensity was 5640 (inactive).

Take `Clc1ccc(CSc2nnc([C@@H]3CCCN3)o2)cc1`: the fluorescence intensity is 6580 (inactive).

With `CC12CCC(C(=O)N(CCC#N)CCC#N)(CC1=O)C2(C)C` (stereo not drawn), the fluorescence intensity is 20400 (active).

`Cc1ccc2[nH]c3c(=O)n(CC(=O)NCCc4ccc(Cl)cc4)ncc3c2c1`: the fluorescence intensity was 5710 (inactive).

`O=C(Nc1cccc(-c2nnc(-c3ccccc3)o2)c1)C1CCCO1` (stereo not drawn): the fluorescence intensity was 8340 (inactive).

In the case of `CC1Cc2ccccc2N1C(=O)CSc1nc2ccccc2o1` (stereo not drawn), the fluorescence intensity is 16300 (active).

Consider `CS(=O)(=O)N1CCCCC1c1cc(C(=O)NCc2ccccc2)no1` (stereo not drawn), for which the fluorescence intensity was 2870 (inactive).

With `CC1(C)OC(=O)C2=C(C[C@@H](C3CC3)O[C@H]2c2ccc(Cl)cc2)O1`, the fluorescence intensity is 5960 (inactive).

`CCOCCCNS(=O)(=O)Cc1ccccc1`: the fluorescence intensity was 18800 (active).

Regarding `CCN(CC)CCN(C)C(c1ccnc2ccccc12)c1nnnn1-c1ccc2c(c1)OCCO2` (stereo not drawn), the fluorescence intensity is 4670 (inactive).

As to `O=C(C1CC(=O)N(C2CCCC2)C1)N1CCN(c2cccc(C(F)(F)F)c2)CC1` (stereo not drawn), the fluorescence intensity was 5860 (inactive).

Regarding `CCOC(=O)c1c(CN(C)C)n(-c2ccccc2)c2cc(Br)c(O)cc12`, the fluorescence intensity is 5060 (inactive).

For the compound `Cc1ccc2nc(-c3ccco3)c(Cc3cccc(Cl)c3)n2c1`, the fluorescence intensity is 4970 (inactive).

On to `O=C(c1c(F)cccc1F)N1CCN(S(=O)(=O)c2ccc3c(c2)OCCO3)CC1`, for which the fluorescence intensity is 4100 (inactive).

In the case of `N#Cc1ccc(C(=O)Nc2nc(-c3cccs3)c(C(=O)C(F)(F)F)s2)cc1`, the fluorescence intensity is 4970 (inactive).

As to `CCCCNC(=O)c1nc(C2CCN(S(=O)(=O)c3ccc(F)c(F)c3)CC2)oc1-c1cccc(C(F)(F)F)c1`, the fluorescence intensity was 5910 (inactive).

For the compound `COc1ccc(-c2cc(C(=O)N3CCN(Cc4ccc5c(c4)OCO5)CC3)on2)cc1OC`, the fluorescence intensity is 5740 (inactive).

`CC1(C)CC(=O)C=C(c2ccccc2CO)C1=O`: the fluorescence intensity was 3370 (inactive).

As to `O=C(CN1CCOCC1)Nc1c(-c2ccccc2)c2cc(Br)ccc2[nH]c1=O`, the fluorescence intensity is 21300 (active).

`O=C(O)CCn1c(Cc2ccccc2)nc2ccccc21`: the fluorescence intensity is 4070 (inactive).

On to `COc1cccc(C(=O)NNC(=O)/C=C/c2ccccc2)c1`, for which the fluorescence intensity is 6790 (inactive).

Consider `Cc1nc(CC(=O)NNS(=O)(=O)c2ccc(F)c(Cl)c2)cs1`, for which the fluorescence intensity was 2630 (inactive).

Turning to `COc1ccc(Cl)cc1NC(=O)CN(C)C(=O)CNC(=O)C12CC3CC(CC(C3)C1)C2`, the fluorescence intensity was 22500 (active).

Take `CC(=O)NS(=O)(=O)c1ccc(N/C(N)=N/c2nc(C)cc(C)n2)cc1`: the fluorescence intensity was 3910 (inactive).

For `CC(=NC1CCN(Cc2ccccc2)CC1)c1c(O)n(C)c(=O)n(C)c1=O`, the fluorescence intensity is 22500 (active).

With `C=C(C)Cn1c(N2CCN(CC)CC2)nc2c1c(=O)[nH]c(=O)n2C`, the fluorescence intensity was 4600 (inactive).

Consider `CCOc1cc(C2C(C(=O)OC)=CN(C3CCCC3)C=C2C(=O)OC)cc(Br)c1O`, for which the fluorescence intensity was 8950 (inactive).

For `Cc1nn(-c2ccccc2)c2[nH]c(C(F)(F)F)cc(=O)c12`, the fluorescence intensity was 4600 (inactive).

For `C=CCn1c(=O)n(C)c2c(=O)n(C)c(=O)n(C)c21`, the fluorescence intensity was 3000 (inactive).

Take `CCOC(=O)C1CCCCN1Cc1ccc(OC)c(OC)c1OC` (stereo not drawn): the fluorescence intensity was 21900 (active).

In the case of `CN(Cc1ccccc1)C(=O)C(=O)c1cn(CC(=O)N2CCCC2)c2ccccc12`, the fluorescence intensity is 5870 (inactive).

Consider `COc1ccc(C(=O)Cn2nnc(-c3ccc(N4CCOCC4)cc3)n2)cc1OC`, for which the fluorescence intensity was 24200 (active).

For the compound `CCN(CC)C(=O)CSC1c2ccccc2C(=O)N1c1ccccc1` (stereo not drawn), the fluorescence intensity is 23100 (active).

Turning to `C=C(C)CNC(=S)Nc1ccc(S(=O)(=O)Nc2cnc3ccccc3n2)cc1`, the fluorescence intensity is 4200 (inactive).

As to `Cc1noc(NS(=O)(=O)c2ccc(N3CC(O)=C(c4ccccc4)C3=N)cc2)c1C`, the fluorescence intensity was 2440 (inactive).

As to `COc1ccc2oc(=N)c(C(=O)Nc3ccc(Br)cc3)cc2c1`, the fluorescence intensity is 2900 (inactive).

Consider `COc1ccc(C(=O)CC(=O)c2ccc(C)cc2)c(O)c1`, for which the fluorescence intensity is 4090 (inactive).

For the compound `Nc1nc2c(Br)ccc(Br)c2cc1C(=O)NCCc1ccccc1`, the fluorescence intensity is 6050 (inactive).

Regarding `Cc1nccn1-c1ccc(NC(=O)[C@H]2O[C@@H](n3ccc(=O)[nH]c3=O)[C@H](O)[C@@H]2O)cc1`, the fluorescence intensity was 5140 (inactive).

Regarding `Cc1cccc(OCc2nnc(SCn3nnc4ccccc4c3=O)o2)c1`, the fluorescence intensity was 4060 (inactive).

Consider `COc1ccc(-c2cc(=O)oc3cc(OC(C)C(=O)NCC4CCC(C(=O)O)CC4)ccc23)cc1` (stereo not drawn), for which the fluorescence intensity was 6030 (inactive).

On to `COc1ccccc1Cc1c(-c2ccc(Cl)cc2)nc2ccc(Cl)cn12`, for which the fluorescence intensity is 8280 (inactive).

In the case of `CCN(CC)c1nc(-c2ccccc2)cc(C(F)(F)F)c1C#N`, the fluorescence intensity was 2560 (inactive).

In the case of `O=C(Oc1ccc(-c2nc(-c3ccccn3)no2)cc1)c1ccccc1`, the fluorescence intensity is 3190 (inactive).

In the case of `CN(C)C(CNC(=O)c1cccc(S(=O)(=O)N2CCc3ccccc3C2)c1)c1ccccc1` (stereo not drawn), the fluorescence intensity is 4070 (inactive).

As to `COc1ccc(OCCCC(=O)OC(C)C(=O)Nc2ccccc2[N+](=O)[O-])cc1` (stereo not drawn), the fluorescence intensity is 3940 (inactive).

Take `CSc1nc(-c2ccco2)nn1C(=O)c1ccccc1Cl`: the fluorescence intensity was 4950 (inactive).

On to `COc1ccccc1CNC(=O)C1CCN(c2nc3ccccc3o2)CC1`, for which the fluorescence intensity was 21300 (active).

For the compound `O=C(Oc1ccccc1)c1ccc2nccnc2c1`, the fluorescence intensity is 16700 (active).

`Cn1c(=O)c(=O)n(C)c2cc(S(=O)(=O)NCCc3ccccc3)ccc21`: the fluorescence intensity was 21300 (active).

As to `O=C(Nc1c(Br)cc2c(c1Br)Cc1ccccc1-2)C(F)(F)F`, the fluorescence intensity was 3730 (inactive).

Take `O=C(CN1CCN(c2ccccn2)CC1)NC1CCCCC1`: the fluorescence intensity was 5140 (inactive).

For `Cc1cccc(NC(=O)CSc2nnc(CCNC(=O)OC(C)(C)C)o2)c1C`, the fluorescence intensity was 3990 (inactive).

In the case of `Brc1ccc2nc(-c3ccccc3)c(Cc3ccccc3)n2c1`, the fluorescence intensity is 6060 (inactive).

In the case of `CCN(CC)CCCC(C)n1c2nc(=O)[nH]c(=O)c-2nc2cc(Cl)ccc21` (stereo not drawn), the fluorescence intensity was 3960 (inactive).

As for `CCCc1nc2oc3c(OCC)ncnc3c2c2c1COC(C)(C)C2`, the fluorescence intensity is 19200 (active).

As for `Nc1nnnn1/N=C/c1cccc(Br)c1`, the fluorescence intensity is 3440 (inactive).

`O=C(CCC1CCCN(Cc2ccc(O)c(Cl)c2)C1)NCc1ccccc1F` (stereo not drawn): the fluorescence intensity was 4480 (inactive).

For `CCCS(=O)(=O)NC(=O)C1(C)CCCN(C(=O)c2cccs2)C1` (stereo not drawn), the fluorescence intensity was 3930 (inactive).

For the compound `COc1cccc2cc(C(=O)NCc3ccc(C)cc3)c(=N)oc12`, the fluorescence intensity was 4920 (inactive).

As for `CCn1c(CSc2nc(C)cc(C)n2)nnc1SCC(N)=O`, the fluorescence intensity was 4570 (inactive).

For `O=C(NCc1ccccn1)[C@@H]1CCCN1C(=O)[C@@H]1CCCN1C(=O)c1ccccc1`, the fluorescence intensity was 5750 (inactive).

Regarding `Cc1nccn1-c1ccc(NC(=O)[C@H]2O[C@@H](n3cnc4c(N)ncnc43)[C@H](O)[C@@H]2O)cc1`, the fluorescence intensity is 5940 (inactive).

For `COc1ccc(NC(=O)CN(Cc2ccccc2)S(C)(=O)=O)cc1OC`, the fluorescence intensity is 2130 (inactive).

For the compound `CCC(CC)C(=O)N1CCN(c2cccc(C)c2C)CC1`, the fluorescence intensity was 2200 (inactive).

The values are drawn from PubChem BioAssay AID624483 (NMMLSC, 2012).
